High-throughput results as filed in PubChem.
Only some compounds are listed: those with a hit (about 7.5% of all), similar ones and a draw of the others.
RORg inh – blocks mouse ROR gamma transcriptional activity; Drosophila S2 Gal4-RORgamma UAS-luciferase reporter, 20 h; Potency, µM (series often up to 53.6 µM), usual class: inhibitors; 310,000 compounds, 5.4% hits; note: nearly all actives have a fitted effect of over 60% in size
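Stable Schneider cell line, Gal4 DNA-binding domain fused to ROR gamma, UAS-luciferase. Cmpd 1 hr RT → CuSO4 700 uM final → 20 hr RT → luciferase reagent 10 min → luminescence.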
B2AR arrestin – recruits beta-arrestin to the human beta2-adrenergic receptor; beta-arrestin recruitment to beta2AR, cell-based reporter; Potency, µM (highest dose often 46.1 µM), usual class: activators; P07550; AID 492947; 330,000 compounds, 0.02% hits; note: nearly all actives have a fitted effect of over 65% in size
Target sequence (P07550 whole entry, looked up): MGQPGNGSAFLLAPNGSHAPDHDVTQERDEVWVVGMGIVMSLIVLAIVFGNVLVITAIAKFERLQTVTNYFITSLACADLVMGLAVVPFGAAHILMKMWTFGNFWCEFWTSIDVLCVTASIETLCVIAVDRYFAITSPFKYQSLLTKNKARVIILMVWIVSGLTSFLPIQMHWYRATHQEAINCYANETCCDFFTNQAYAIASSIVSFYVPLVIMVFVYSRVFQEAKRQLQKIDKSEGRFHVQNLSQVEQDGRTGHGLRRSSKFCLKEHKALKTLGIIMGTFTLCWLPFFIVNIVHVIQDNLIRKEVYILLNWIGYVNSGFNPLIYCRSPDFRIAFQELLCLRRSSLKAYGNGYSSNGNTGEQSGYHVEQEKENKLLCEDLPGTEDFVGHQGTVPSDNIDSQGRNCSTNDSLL
Gal4-VP16 FLuc – inhibits Gal4-VP16 luciferase reporter, ROR gamma counter-screen. Drosophila S2 Gal4-VP16 UAS-luciferase, luminescence, 20 h. Potency, µM (highest dose often 53.6 µM), usual class: inhibitors. 310,000 compounds, 3.5% hits. AID 2546;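 note: Gal4-VP16 expression switched on by copper sulfate through the metallothionein promoter; nearly all actives have a fitted effect of over 50% in size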
ELG1 DNA repair – ELG1-dependent DNA repair inhibition | HEK293T ELG1-luciferase reporter, luminescence, 16 h; DNA damage induced by 5-fluorouridine | Potency, µM (highest dose often 46.1 µM), hits mostly inhibitors | 330,000 compounds, 2.3% hits | AID 504467; note: nearly all actives have a fitted effect of over 55% in size
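In this reporter screen, reduction of luminescence relative to DMSO vehicle indicated activity. Compounds and 5-fluorouridine were added together to 2,000 cells per well, incubated for 16 hr at 37 °C, then developed with ONE-Glo.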
TSHR antagonist – human thyrotropin receptor antagonism | activity change, negative = inhibition, % at 11.5 µM | TSHR-expressing cells, TSH-stimulated cAMP HTRF, 2 h; stronger effect = lower value | AID 504810 | 330,000 compounds, 0.2% hits;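 active = activity change below a set negative limit, meaning inhibition stronger than a set level, cut at about -70% in these data; inconclusive = activity change between two set negative limits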
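Read-out is FRET at 665 nm (cryptate excitation 337 nm) from a cryptate-tagged anti-cAMP antibody, competed by cell cAMP against cAMP-d2. Compounds are tested on freshly harvested TSHR cells challenged with 4nM TSH (EC80) for 2 hours at 37 deg C.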
Hits are given with their value; - = inactive; ? = inconclusive; . = no result given; [ ] = another dose, or the depositor's remark. Unless noted, calls come from the whole dose curve; as a rule, active = well fitted curve in the direction sought with a large enough effect; inconclusive = small, poorly fitted or top-dose-only effect, or another doubt; inactive = no such curve, though single readings can be large; an effect the other way counts as inactive or inconclusive.

SMILES | RORg inh | B2AR arrestin | Gal4-VP16 FLuc | ELG1 DNA repair | TSHR antagonist
Clc1ccc(-c2nc3sccn3c2/C=N/OCc2ccc(Cl)c(Cl)c2)cc1 | - | . | - | . | .
CC1(C)Cc2ccccc2-c2nnnn21 | - | - | - | - | -
O=C(CCc1ccccc1)Nc1nnc(-c2ccc3c(c2)OCCO3)o1 | 6.31µM | - | ? | - | -
COc1cccc(NC(=S)Nc2cccc3ccccc23)c1 | 0.112µM | - | 6.31µM | ? | -
O=C(Cc1ccc2c(c1)OCO2)NN=Cc1ccc([N+](=O)[O-])o1 | . | - | . | 16µM | -
CSc1nc2ccc3nc(NC(=O)C4COc5ccccc5O4)sc3c2s1 (centres undefined) | 10µM | - | - | ? | -
COc1ccc2nc(NC(=O)c3ccco3)sc2c1 | 10µM | - | 10µM | ? | -
Cn1c(SCC(=O)Nc2ccccc2)nc2c([nH]c3ccccc32)c1=O | ? | - | 12.6µM | - | -
CC(=O)OC[C@H]1O[C@@H](O/N=C(\C)CCC(=O)OC[C@@H]2O[C@H](C#Cc3ccccc3)C=C[C@@H]2Oc2ccc(C)cc2)[C@H](OC(C)=O)[C@@H](OC(C)=O)[C@H]1OC(C)=O | -[10 µM] | . | -[10 µM] | . | .
CC(Oc1ccc(Cl)cc1Cl)C(=O)NN=C1CCN(C)CC1 (centres undefined) | 7.08µM | - | 10µM | - | -
Cc1ccc(NC(=S)NC2CC3CCCC(C2)N3Cc2ccco2)cc1 (centres undefined) | - | - | - | ? | -
COc1cccc(Cn2c(=O)c(-c3ccc(F)cc3)nc3cnc(N(C)C)nc32)c1 | - | . | - | . | .
COc1ccc(CNC(=O)[C@H]2C[C@@H]2[C@H](NP(=O)(c2ccccc2)c2ccccc2)c2ccccc2)cc1OC | - | . | - | . | .
COc1ccccc1N1CCN(C(=O)c2ccc(CSc3ccccc3)cc2)CC1 | - | - | - | 23µM | -
O=C(OCCc1cc2ccccc2c(=O)o1)c1ccccc1C(F)(F)F | . | - | . | ? | -71
Cc1ccc(CC(=O)Nc2cc(C)ccn2)cc1 | - | - | - | - | -
CCc1cccc(NC(=S)N2CCC(c3ccccc3)C2)c1 (centres undefined) | 7.08µM | - | 10µM | ? | -
CC1CCN(S(=O)(=O)c2ccc3c(c2)CCC(=O)N3CC(=O)Nc2cccc(C#N)c2)CC1 | . | - | . | . | -
CS(=O)(=O)c1cccc(NC(=O)C2CCCN2S(=O)(=O)c2ccc(F)cc2)c1 (centres undefined) | - | - | - | - | -
COC(=O)c1ccc(C=O)cc1 | - | . | - | . | .
NC(=S)N/N=C1\CC(c2ccc3c(c2)OCCCO3)Oc2ccc(F)cc21 (centres undefined) | - | ? | 0.562µM | 3.66µM | -
COC(=O)[C@H](CCSC)NC(=O)c1ccc(NC[C@@H](N)CS)cc1-c1ccccc1 | - | . | - | . | .
CN1C(c2ccc(F)cc2)=CS/C1=C(/C#N)c1nnc(N2CCOCC2)n1-c1ccccc1 | - | - | - | - | -
Nc1ccc(C(=O)N/N=C/c2cn(Cc3ccccc3F)c3ccccc23)cc1 | 14µM | - | ? | - | -
CCCCCCCCOc1ccccc1C(=O)Nc1ccc(C(=O)OCC[N+](C)(CC)CC)cc1 | - | . | - | . | .
SMILES | RORg inh | B2AR arrestin | Gal4-VP16 FLuc | ELG1 DNA repair | TSHR antagonist
Cc1ccc2nc(-c3ccc(O)cc3)oc2c1 | 2.5µM | - | 7.1µM | ? | -
O=S(=O)(NC(=S)NC1CCCCC1)c1ccc(Br)cc1 | 4.5µM | - | ? | - | -
CCCn1c(C(CO)Nc2nc(C)cs2)nc2ccccc21 (centres undefined) | - | - | - | - | -
Cc1ccsc1CNS(=O)(=O)c1ccc(F)cc1 | ? | - | - | - | -
Cc1cc(C)cc(N(CC(=O)Nc2ccc(Br)cc2)S(=O)(=O)c2c(C)[nH]c(=O)[nH]c2=O)c1 | - | - | - | - | -
O=C(NNC1=NCCC1)C1CC1 | - | - | - | - | -
Cc1ccc(-c2nnc(N3CCC(C)CC3)c3ccccc23)cc1 | ? | - | ? | - | -
Clc1ccc(SCc2cc(N3CCOCC3)nc(-c3ccccn3)n2)cc1 | 0.56µM | - | 4.5µM | ? | -
C/C(=N\Nc1ccc2nncn2n1)c1ccccn1 | 8.91µM | - | ? | 1.16µM | -
CO[C@]12C[C@@H](COC(=O)c3cncc(Br)c3)CN(C)[C@@H]1Cc1cn(C)c3cccc2c13 | - | . | - | . | .
O=C(NNC(=O)c1ccc(-c2ccccc2)cc1)Nc1ccccc1F | - | - | - | - | -
CC(C)(C)C(=O)Nc1cccc(-c2cc(-c3c(Cl)cccc3Cl)no2)c1 | - | - | - | 8.2µM | -
O=C(CNC(=S)NC(=O)c1ccc(F)cc1)c1ccccc1 | 11µM | - | - | - | -
COc1ccc(SCCN2CCN(CCc3ccccc3)CCC2=O)cc1 | 10µM | . | ? | . | .
O=C(NCCCc1ccccc1)[C@@H]1Cc2ccccc2CN1 | - | - | - | - | -
COc1cc2c(cc1OC)-c1cc(NC3CCCC3)nc(=O)n1CC2 | ? | - | - | ? | -
CC(=O)c1c(C)[nH]c(C(=O)OCC(=O)Nc2ccc3c(c2)OCCO3)c1C | . | - | . | 15µM | -
CCCCNC(=S)Nc1cc(S(=O)(=O)N2CCCCC2)ccc1C | 5.62µM | - | 10µM | - | -
O=[N+]([O-])c1cccc(-c2n[nH]c(=S)n2Cc2ccccc2)c1 | 7.08µM | - | ? | - | -
Cc1ccc(SCC(=O)Nc2cc(S(=O)(=O)N3CCCCC3)ccc2C)cc1 | . | - | . | ? | -
CCCNC(=O)N1N=C(c2ccc(N)cc2)c2cc3c(cc2C1C)OCO3 (centres undefined) | - | . | - | . | .
CCCN(CCC)S(=O)(=O)c1ccc(C(=O)Nc2nnc(COC)o2)cc1 | 0.56µM | - | 2.2µM | 18µM | -
CSc1nc2sc3c(c2c(=S)[nH]1)CC(C)(C)OC3 | 3.16µM | - | 11.2µM | - | -
COc1cccc(-n2c(-c3ccc4[nH]c(C)c(C)c4c3)n[nH]c2=S)c1 | ? | - | - | ? | -
CCS(=O)(=O)N1CCN(c2ncnc3sc(C)c(C)c23)CC1 | - | - | - | ? | -
COc1ccccc1CNC(=S)Nc1cc(C)ccc1C | 3.2µM | - | ? | - | -
COc1ccccc1CC(NC(C)=O)C(=O)NC1CCN(S(=O)(=O)c2ccccc2)CC1 (centres undefined) | - | - | - | - | -
O=C(Nc1ccc(Cl)cc1)Nc1nnc(-c2ccncc2)s1 | -[10 µM] | - | - | 3.66µM | -
